Results filed as inconclusive are left out. For part of these data: Entries with a potency or affinity are not part of this list. The source made the active and inactive calls. Unless noted, no rule for the calls is given here.
Experiments:
[1] = antimalarial activity against Dd2 strain (AID 2302;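 active = growth inhibition above 50% at the single 2 µM test dose, taken to imply half-maximal potency below 2 µM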;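 also: 0% = DMSO untreated growth and 100% = chloroquine plus artemisinin killed control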); conditions: P. falciparum Dd2 in RBCs, LDH growth readout, 72 h; at 2 µM; stronger effect = higher value
[2] = HepG2 cytotoxicity, primary screen, cytotoxicity control for P. falciparum antimalarial project, cell-based, ATP luminescence (AID 2303;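 active = inhibition above 50%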;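 also: 0% = DMSO wells and 100% = digitonin-killed cells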); conditions: HepG2 viability, 24-48 h, at 10 µM, stronger effect = higher value
[3] = molecular target: L-lactate dehydrogenase (Plasmodium falciparum (isolate CDC / Honduras)) (UniProt Q27743); experiment: PfLDH activity inhibition – cell lysate, 3D7 strain, counter-screen for P. falciparum growth inhibition project (AID 2304);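 also: 0% = vehicle and 100% = reference inhibitor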; conditions: P. falciparum 3D7 crude extract, LDH APAD/NBT absorbance; at 2 µM; stronger effect = higher value
Chain of L-lactate dehydrogenase (Plasmodium falciparum (isolate CDC / Honduras)) (Q27743 whole entry, looked up): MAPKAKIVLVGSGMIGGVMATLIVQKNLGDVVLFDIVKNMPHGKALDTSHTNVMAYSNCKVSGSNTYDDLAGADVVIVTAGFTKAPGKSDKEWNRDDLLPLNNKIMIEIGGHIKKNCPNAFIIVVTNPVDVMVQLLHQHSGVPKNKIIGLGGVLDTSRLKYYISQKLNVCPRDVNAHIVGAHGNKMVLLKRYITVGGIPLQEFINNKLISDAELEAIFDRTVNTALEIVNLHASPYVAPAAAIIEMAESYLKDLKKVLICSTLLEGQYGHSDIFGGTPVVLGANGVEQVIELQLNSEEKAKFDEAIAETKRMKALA

[4] = inhibition of 3D7 malaria parasite growth – strain 3D7 (AID 2306);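 also: 0% = DMSO wells and 100% = chloroquine plus artemisinin control wells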; conditions: P. falciparum 3D7 erythrocytic growth, LDH absorbance, 72 h; at 2 µM; stronger effect = higher value
[5] = molecular target: Calcium-dependent protein kinase 1 (Plasmodium falciparum (isolate 3D7)) (UniProt P62344); experiment: PfCDPK1 kinase inhibitors, biochemical, TCAMS library (AID 1159585; cut-off not given, nearly all actives have IC50 up to about 0.98 µM;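 also: inhibitors leave more ATP so luminescence rises with inhibition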); conditions: recombinant PfCDPK1, Kinase-Glo ATP depletion luminescence
Chain of Calcium-dependent protein kinase 1 (Plasmodium falciparum (isolate 3D7)) (P62344 whole entry, looked up): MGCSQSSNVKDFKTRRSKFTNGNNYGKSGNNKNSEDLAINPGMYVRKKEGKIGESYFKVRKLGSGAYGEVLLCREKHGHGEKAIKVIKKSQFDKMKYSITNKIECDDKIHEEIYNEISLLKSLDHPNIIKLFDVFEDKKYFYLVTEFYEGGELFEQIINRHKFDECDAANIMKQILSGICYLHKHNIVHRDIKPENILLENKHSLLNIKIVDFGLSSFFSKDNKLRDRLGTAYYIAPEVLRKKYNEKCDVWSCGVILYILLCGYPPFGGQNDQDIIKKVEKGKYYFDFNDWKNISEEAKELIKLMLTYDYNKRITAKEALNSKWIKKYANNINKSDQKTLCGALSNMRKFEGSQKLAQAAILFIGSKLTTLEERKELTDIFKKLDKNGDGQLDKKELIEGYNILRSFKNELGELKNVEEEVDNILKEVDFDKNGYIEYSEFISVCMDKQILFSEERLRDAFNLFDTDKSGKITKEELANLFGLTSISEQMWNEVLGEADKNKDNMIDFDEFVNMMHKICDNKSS

[6] = molecular target: Plasmodium falciparum protein kinase 6 (PK6, PF3D7_1337100) (UniProt Q8IDW1); experiment: PfPK6 kinase inhibitors, biochemical, TCAMS library (AID 1159586); conditions: recombinant PfPK6, Kinase-Glo ATP depletion luminescence
Chain of Plasmodium falciparum protein kinase 6 (PK6, PF3D7_1337100) (Q8IDW1 1-305): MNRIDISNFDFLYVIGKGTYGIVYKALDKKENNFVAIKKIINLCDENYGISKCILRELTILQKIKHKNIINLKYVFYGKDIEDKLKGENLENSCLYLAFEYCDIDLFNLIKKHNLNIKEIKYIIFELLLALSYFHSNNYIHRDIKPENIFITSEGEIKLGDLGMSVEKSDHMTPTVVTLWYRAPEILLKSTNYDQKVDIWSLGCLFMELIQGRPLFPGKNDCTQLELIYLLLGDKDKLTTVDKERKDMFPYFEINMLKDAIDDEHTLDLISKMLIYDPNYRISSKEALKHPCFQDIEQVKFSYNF

[7] = molecular target: Protein kinase 7 (PK7), Plasmodium falciparum 3D7 (PF3D7_0213400) (UniProt Q7YTF7); experiment: inhibition of Plasmodium PK7 catalytic activity – biochemical, TCAMS antimalarial set, Kinase-Glo luminescence (AID 1159587); conditions: recombinant PfPK7, Kinase-Glo ATP depletion luminescence
Chain of Protein kinase 7 (PK7), Plasmodium falciparum 3D7 (PF3D7_0213400) (Q7YTF7 1-343): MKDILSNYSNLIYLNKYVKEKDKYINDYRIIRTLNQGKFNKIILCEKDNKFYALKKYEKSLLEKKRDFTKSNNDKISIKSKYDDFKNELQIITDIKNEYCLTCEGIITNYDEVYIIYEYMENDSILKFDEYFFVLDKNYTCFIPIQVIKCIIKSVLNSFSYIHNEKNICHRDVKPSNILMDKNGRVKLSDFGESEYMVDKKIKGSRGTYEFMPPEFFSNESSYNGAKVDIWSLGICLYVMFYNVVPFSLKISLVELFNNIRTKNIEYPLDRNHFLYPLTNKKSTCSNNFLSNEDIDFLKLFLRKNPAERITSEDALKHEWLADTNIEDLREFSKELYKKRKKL

[8] = molecular target: Calcium-dependent protein kinase 4 (Plasmodium falciparum (isolate 3D7)) (UniProt Q8IBS5); experiment: PfCDPK4 kinase inhibitors, biochemical, TCAMS library (AID 1159588; cut-off not given, nearly all actives have IC50 up to about 0.91 µM); conditions: recombinant PfCDPK4, Kinase-Glo ATP depletion luminescence
Chain of Calcium-dependent protein kinase 4 (Plasmodium falciparum (isolate 3D7)) (Q8IBS5 whole entry, looked up): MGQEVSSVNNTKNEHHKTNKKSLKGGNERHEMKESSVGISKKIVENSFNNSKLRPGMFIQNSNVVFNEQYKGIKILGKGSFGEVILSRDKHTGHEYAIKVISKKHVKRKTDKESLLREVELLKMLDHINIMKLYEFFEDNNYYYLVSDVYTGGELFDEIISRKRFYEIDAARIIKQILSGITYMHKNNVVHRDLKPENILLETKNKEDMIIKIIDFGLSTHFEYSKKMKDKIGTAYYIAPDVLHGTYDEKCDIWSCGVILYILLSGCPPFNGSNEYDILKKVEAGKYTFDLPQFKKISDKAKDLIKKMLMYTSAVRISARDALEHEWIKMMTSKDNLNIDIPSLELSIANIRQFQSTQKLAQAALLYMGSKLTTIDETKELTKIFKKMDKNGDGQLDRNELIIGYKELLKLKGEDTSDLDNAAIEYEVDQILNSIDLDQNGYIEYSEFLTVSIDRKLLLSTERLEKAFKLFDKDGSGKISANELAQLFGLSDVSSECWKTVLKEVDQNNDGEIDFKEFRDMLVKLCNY

[9] = test system: Aerobactin synthetase IucA (Klebsiella pneumoniae); experiment: IucA aerobactin synthetase inhibitors, biochemical, Tocris library, absorbance (AID 1345561); conditions: purified IucA enzyme assay, absorbance (OD) read-out; stronger effect = lower value;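 tested at 8 µM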;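 also: 100% = enzyme without compound and 0% = no enzyme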
[10] = growth inhibition of DIPG glioma cells, dose response, cell-based, SU-DIPG-XIII, MIPE4.0, CellTiter-Glo, qHTS (AID 1347061; cut-off not given, nearly all actives have AC50 up to about 37 µM;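 also: cells exposed to compound for 48 hours before readout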); conditions: SU-DIPG-XIII viability, CellTiter-Glo ATP luminescence
[11] = growth inhibition of DIPG glioma cells, dose response, cell-based, JHH-DIPG-1, MIPE4.0, CellTiter-Glo, qHTS (AID 1347062; cut-off not given, nearly all actives have AC50 up to about 27 µM;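 as to AC50: cells exposed to compound for two days before readout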); conditions: JHH-DIPG-1 viability, CellTiter-Glo ATP luminescence
[12] = growth inhibition of DIPG glioma cells, dose response, cell-based, SU-DIPG-IV, MIPE4.0, CellTiter-Glo, qHTS (AID 1347063; cut-off not given, nearly all actives have AC50 up to about 30 µM;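 also: compound exposure lasted 48 hours before the viability readout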); conditions: SU-DIPG-IV viability, CellTiter-Glo ATP luminescence
[13] = SU-DIPG-VI glioma cell viability, MIPE4.0 library, CellTiter-Glo luminescence, qHTS (AID 1347066; cut-off not given, nearly all actives have AC50 up to about 30 µM;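 also: cells exposed to compound for 48 hours before readout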); conditions: CellTiter-Glo ATP luminescence
[14] = inhibitors of Cryptococcus chitosan production, flow cytometry, Cibacron Brilliant Red staining (AID 1347148); conditions: Cryptococcus neoformans chitosan, stronger effect = lower value; at 10 µM unless noted;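 also: compound exposure lasted three days at 37 degrees C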
[15] = growth inhibition of DIPG glioma cells, dose response, cell-based, SU-DIPG-XVII, MIPE5.0, CellTiter-Glo, qHTS (AID 1347060; cut-off not given, nearly all actives have AC50 up to about 26 µM;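 also: cells exposed to compound for 48 hours before viability readout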); conditions: SU-DIPG-XVII viability, CellTiter-Glo ATP luminescence
[16] = growth inhibition of DIPG glioma cells, dose response, cell-based, SU-DIPG-XIII, MIPE5.0, CellTiter-Glo, qHTS (AID 1347064; cut-off not given, nearly all actives have AC50 up to about 23 µM;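 as to AC50: cells exposed to compound for 48 hours before the viability read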); conditions: SU-DIPG-XIII viability, CellTiter-Glo ATP luminescence
[17] = viability loss in pontine glioma line – cell-based, SU-DIPG-XXV, MIPE5.0, CellTiter-Glo, qHTS, dose response (AID 1347065; cut-off not given, nearly all actives have AC50 up to about 26 µM;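 also: cells exposed to compound for 48 hours before ATP readout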); conditions: CellTiter-Glo ATP luminescence
[18] = SU-DIPG-XXV glioma cell viability, MIPE5.0 library, qHTS (AID 1347068; cut-off not given, nearly all actives have IC50 up to about 30 µM;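 as to IC50: cells exposed to compound for 48 hours before viability readout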)
[19] = JHH-DIPG-1 glioma cell viability, MIPE5.0 library, CellTiter-Glo luminescence, qHTS (AID 1347067; cut-off not given, nearly all actives have AC50 up to about 26 µM;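 also: cells exposed to compound for 48 hours before readout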); conditions: JHH-DIPG-1 glioma viability, CellTiter-Glo ATP luminescence
[20] = enhancers of SMN2 over SMN1 splicing, cell-based, SMN2/SMN1 luciferase reporters (AID 1598); conditions: SMN2 vs SMN1 luciferase splicing reporter cells, at 10 µM; SMN1 luciferase ratio: measured here: SMN1 luciferase reporter average; SMN2 luciferase ratio: measured here: SMN2 luciferase reporter average, stronger effect = higher value; SMN2/SMN1 luciferase ratio: stronger effect = higher value

C=C[C@H]1CN2CC[C@H]1C[C@H]2[C@H](O)c1ccnc2ccccc12
inactive: growth inhibition [1] 3% | inhibition [2] 9% | inhibition [3] 2% | outcome [5] | outcome [6] | outcome [7] | outcome [8]
active: growth inhibition [4] 100%

Cc1nccc2c1[nH]c1ccccc12
inactive: remaining activity [9] 108%

CC[C@H]1CN2CC[C@H]1C[C@@H]2[C@@H](O)c1ccnc2ccc(OC)cc12
active: growth inhibition [1] 95% | growth inhibition [4] 100%
inactive: inhibition [2] -3% | inhibition [3] 1% | outcome [5] | outcome [6] | outcome [7] | outcome [8]

COc1cc(OC)c(OC)cc1C=O
inactive: outcome [10] | outcome [11] | outcome [12] | outcome [13]

O=C1C=CC(=O)c2c(O)cccc21
active: fold fluorescence [14] 2.01 [at 287.1 µM]

COc1cc([C@@H]2c3cc4c(cc3[C@@H](O)C3COC(=O)C32)OCO4)cc(OC)c1O (stereo not given in full)
active: AC50 [15] 0.263 µM | AC50 [16] 0.525 µM | AC50 [17] 0.417 µM | IC50 [18] 0.332 µM

COC1=C[C@@H]2[C@@H]3Cc4ccc(OC)c(O)c4[C@]2(CCN3C)CC1=O
active: AC50 [10] 3.32 µM | AC50 [12] 0.935 µM
inactive: outcome [16] | outcome [17] | outcome [13] | outcome [19] | outcome [18]

CC1=C(O)C(=O)C=C2C1=CC=C1[C@@]2(C)CC[C@@]2(C)[C@@H]3C[C@](C)(C(=O)O)CC[C@]3(C)CC[C@]12C
active: AC50 [15] 2.09 µM | AC50 [10] 3.32 µM | AC50 [11] 2.64 µM | AC50 [12] 1.32 µM | AC50 [16] 2.35 µM | AC50 [17] 1.66 µM | AC50 [13] 1.18 µM | AC50 [19] 0.934 µM | IC50 [18] 11.8 µM

O=C1C=C2C(=CCOC2O)O1 (stereo not given)
0.46: SMN2 luciferase ratio [20]
active: SMN2/SMN1 luciferase ratio [20] 2.76
0.26: SMN1 luciferase ratio [20]

— PubChem BioAssay
